# According to the OligoGym collection:
# Assays:
# Experiment in all cases: pooled miR-30 sensor sort-seq; sequence = guide strand
# Conditions in all cases: shRNA
# [1] = molecular target: FANCF
# [2] = molecular target: FAN1
# [3] = molecular target: FANCG
# [4] = molecular target: FBXL3
# [5] = molecular target: FCF1
# [6] = molecular target: FGF23
# Further: reference of the scale not given here.
sequence,measurement,setting,value
ATGTGCACCGCAGACCGCCGGC,sensor-assay potency score (higher = more potent),[1],-1.25
TTGGAGTGTCTCCTCATCGGCG,sensor-assay potency score (higher = more potent),[1],-0.931
TTAGAACTTTATCTTTCAGAGG,sensor-assay potency score (higher = more potent),[1],-1.12
TTACATATAACTTCTGACCAGT,sensor-assay potency score (higher = more potent),[2],0.259
TTTCTGAAGGTCATAGTGCAAA,sensor-assay potency score (higher = more potent),[1],-1.33
TTTTGTAAACTATATATTCTAT,sensor-assay potency score (higher = more potent),[1],-0.511
TTGGGACTCAGTTCCAACCCAA,sensor-assay potency score (higher = more potent),[1],-0.182
TAGAACTTTATCTTTCAGAGGT,sensor-assay potency score (higher = more potent),[1],0.316
TTCAAAATCTCCATCCTGCGCT,sensor-assay potency score (higher = more potent),[1],0.034
AAACCTATTGTGCAACTCCTCC,sensor-assay potency score (higher = more potent),[1],-0.726
TGGAAGTTCGCTAATCCCGGAA,sensor-assay potency score (higher = more potent),[1],-0.728
TATCTTTCAGAGGTGGAGGGGC,sensor-assay potency score (higher = more potent),[1],-0.0769
TAACTAGGAAACTCCATTCGGC,sensor-assay potency score (higher = more potent),[2],-0.0842
TGACAGAGGCTTTGAAACCTAT,sensor-assay potency score (higher = more potent),[1],-1.18
TTGGGCACCCAGTTGAACCCAG,sensor-assay potency score (higher = more potent),[3],-0.577
TCTCTTGGAGTGTCTCCTCATC,sensor-assay potency score (higher = more potent),[1],-1.11
TTGGTCATCTTAATCCAGCTTA,sensor-assay potency score (higher = more potent),[2],0.33
TTGGGTTCTCTCTATAGCCATT,sensor-assay potency score (higher = more potent),[1],-1.39
TTCTTTGATACACTCTTGCTTT,sensor-assay potency score (higher = more potent),[2],-0.307
ATAACTTCTGACCAGTAGCTGA,sensor-assay potency score (higher = more potent),[2],-0.771
TTGACCAACAGGACTGTTGAAA,sensor-assay potency score (higher = more potent),[2],-0.462
TTGAACTTTTTACAGCTCGGAG,sensor-assay potency score (higher = more potent),[2],-1.04
ATAGACAGGAGACAGCGCTGGG,sensor-assay potency score (higher = more potent),[1],-0.33
TTGAAACCTATTGTGCAACTCC,sensor-assay potency score (higher = more potent),[1],0.168
TCTATAGCCATTGAAGCGCAGC,sensor-assay potency score (higher = more potent),[1],-1.1
ATAGCCATTGAAGCGCAGCATG,sensor-assay potency score (higher = more potent),[1],-1.41
TTGCTGATTGATAAGCTTCTAC,sensor-assay potency score (higher = more potent),[2],-0.452
TTGGCCTGTCGAACGAGCCGGT,sensor-assay potency score (higher = more potent),[3],-0.452
TTTCACATCTTGCACAGCCATT,sensor-assay potency score (higher = more potent),[2],-1.51
TACTTCAAAATCTCCATCCTGC,sensor-assay potency score (higher = more potent),[1],0.811
TAGTAATTCTACCTCAATGAGA,sensor-assay potency score (higher = more potent),[3],-0.931
AAGAGGTCTGTCCAGATGCTAA,sensor-assay potency score (higher = more potent),[1],-1.55
TACATCACTAAGTTCACTTTGG,sensor-assay potency score (higher = more potent),[4],0.0732
TACTGGAGTATCATCTATCTTA,sensor-assay potency score (higher = more potent),[4],-0.0234
TTAGGTTTTAATCTATCCTTTT,sensor-assay potency score (higher = more potent),[5],-0.692
TCTGATCTGATCATCAGGGCAC,sensor-assay potency score (higher = more potent),[6],0.338
